Bioassay records deposited in PubChem BioAssay by several laboratories.
In the library only some 2.9% were active in any assay of this set; here they are far more common.
FAS-TE inh = FAS thioesterase domain inhibitors, primary screen, biochemical, fluorescence intensity, uHTS; Fatty acid synthase (Homo sapiens), P49327; recombinant FAS-TE, OMFH fluorogenic substrate, fluorescence endpoint; inhibition, % at 15 µM; hit rate 0.67% among 360,000; AID 602261, 2012;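 active = compounds whose normalised, plate-corrected inhibition of enzyme fluorescence in the single-dose primary screen is 50% or more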;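 also: 0% = DMSO with enzyme and 100% = substrate without enzyme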
SMARCA2 act = SMARCA2 (BRM) function activators, primary screen, cell-based, luminescence, high throughput | MG213 cells, MMTV-luciferase reporter, dexamethasone, overnight | hit rate 1% among 370,000 | activation, % at 9.1 µM; in the data active = activation above about 7.8%;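 also: 0% = vehicle wells and 100% = reference activator wells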
proKLK7 act = proKLK7 zymogen activators, primary screen, biochemical, fluorescence intensity | purified proKLK7, EDANS-DABCYL substrate fluorescence; 100% is mature enzyme control, 0% vehicle | AID 652039, 2013 | activation, % at 7 µM | Kallikrein-7 (Homo sapiens), P49862 | hit rate 0.9% among 370,000;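 active = activation above the mean of all tested compounds plus 3 SD, computed per campaign excluding outliers beyond control limits, cut at about 13% in these data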
Target sequence (P49862 whole entry, looked up): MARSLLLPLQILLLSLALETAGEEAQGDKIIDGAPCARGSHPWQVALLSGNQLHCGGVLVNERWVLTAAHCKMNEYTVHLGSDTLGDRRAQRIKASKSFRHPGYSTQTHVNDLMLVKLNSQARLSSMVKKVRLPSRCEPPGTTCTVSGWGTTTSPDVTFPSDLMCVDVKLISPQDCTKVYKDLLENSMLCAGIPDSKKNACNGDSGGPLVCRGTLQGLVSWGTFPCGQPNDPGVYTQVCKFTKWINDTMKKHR
FXN GAA850 act = FXN promoter activators, primary screen, cell-based, luciferase luminescence, HEK293 lucGAA850; HEK293 lucGAA850 FXN promoter luciferase reporter, 24 h; percent of 10 µM SAHA response; activation, % at 6 µM; hit rate 0.56% among 360,000; AID 540364, 2011;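 active = activation above the average of all compounds screened plus 3 SD, cutoff fixed separately per campaign, cut at about 7.5% in these data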;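 also: 0% = DMSO wells and 100% = 10 µM SAHA wells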
* = called active by the depositor; . = no result given.

SMILES | FAS-TE inh | SMARCA2 act | proKLK7 act | FXN GAA850 act
N#C/C(=N\Nc1ccc(F)cc1)C(=N)N1CCCCC1 | -5 | 7.8* | 0 | 4
N/C(=N\OC(=O)c1ccoc1)c1ccc(Br)cc1 | 2 | 7.8* | 1 | 3
C=CCn1c(COc2ccc(CC)cc2)nnc1SCC(=O)N(C)C1CCS(=O)(=O)C1 (stereo unspecified) | -11 | 3 | 0 | 1
COC(=O)c1sccc1NC(=O)c1ccc(C)cc1 | -1 | -4 | 0 | 2
CCN(CC)CCNc1ccc(CO)c2sc3ccccc3c(=O)c12 | -1 | 5 | -1 | -2
O=c1cc(-c2ccccc2)c2cc(Cl)c(O)c(CN3CCOCC3)c2o1 | -5 | -2 | 13 | 2
COc1ccc(NC(=O)Nc2ccc3nccnc3c2)cc1 | 1 | 7.9* | 0 | 1
COc1ccc(C2CC(c3ccccc3O)=NN2C(=O)c2ccccc2)cc1OC (stereo unspecified) | 8 | -2 | -1 | 2
COc1ccccc1NC(=O)CN(c1ccc(C23CC4CC(CC(C4)C2)C3)cc1)S(C)(=O)=O | 19 | -4 | 0 | 9.4*
CCN(CC)c1ccc(C(=C2C=CC(=[N+](CC)CC)C=C2)c2ccccc2)cc1 | 82* | -13 | 1 | -15
CC(C)(C)C(=O)Nc1ccc(C(=O)OC2CCCCC2)cc1 | 17 | . | . | 10*
Cc1sc(C(=O)NCc2cccnc2)c2nc(C)n(CC(=O)NCc3cccnc3)c(=O)c12 | -7 | 0 | 0 | -3
CCN(CC)c1ccc2cc(C(C)=O)c(=O)oc2c1 | -60 | 4 | 0 | 2
O=C(N=Nc1c(O)[nH]c2ccc(Br)cc12)c1ccccc1-n1cccc1 | 16 | -3 | 1 | 1
Cc1cc(Cl)ccc1OCC(=O)N1CC(C)CC(C)C1 (stereo unspecified) | 10 | 0 | 0 | 3
Oc1c(Cl)cc(Cl)cc1CNc1ccc(Br)cn1 | 28 | 3 | 0 | 3
CC(=O)c1ccc2c(c1)Nc1ccccc1S2 | -1 | 1 | -1 | -1
O=c1c2c3nc4ccccc4nc3n(CC3CCCO3)c2ncn1CCc1ccccc1 (stereo unspecified) | 3 | 2 | 0 | 1
COc1ccc(CCNC(=O)c2cc(-c3cccs3)on2)cc1OC | -4 | . | . | 16*
O=C(CSc1ccc2nnc(CCNC(=O)c3ccc(F)cc3)n2n1)NCC1CCCO1 (stereo unspecified) | -6 | -2 | 0 | -1
COc1cc(/C=N/NS(=O)(=O)c2ccc3ccccc3c2)ccc1OCCN1CCOCC1 | -7 | 10* | 1 | 1
Cc1noc(C)c1COc1ccc(C(=O)N2CCC(C)CC2)cc1 | -7 | 1 | 0 | 2
CC1CCN(c2ccccc2NC(=O)c2cc([N+](=O)[O-])ccc2N2CCOCC2)CC1 | 34 | -1 | 0 | 12*
CN1CCN(C(=O)CC2C(=O)NCCN2Cc2ccc(-c3ccccc3)cc2)CC1 (stereo unspecified) | -2 | 2 | 0 | 1
CC[C@@]12C(=O)N(c3cccc(F)c3)C(=O)N1[C@H](c1ccc(F)cc1)[C@@H]1C(=O)N(C3CCCCC3)C(=O)[C@@H]12 | 31 | . | . | 13*
SMILES | FAS-TE inh | SMARCA2 act | proKLK7 act | FXN GAA850 act
COc1ccc(CCNC(=O)CN2C(=O)CSc3ccc(S(=O)(=O)N4CCOCC4)cc32)cc1OC | -3 | 1 | 0 | 0
Cc1ccc(C(=O)Nc2ccc(CC(=O)O)cc2)o1 | -9 | -6 | 0 | -2
Cc1ccc(-c2nc(=S)c3c(n2Cc2ccco2)CC(C)(C)OC3)cc1 | 4 | . | . | 7.6*
COc1ccc(/C=N/NC(=O)C(=O)N2CCN(c3ccccc3OC)CC2)cc1 | -3 | 0 | 0 | 8.4*
CC(C)c1c(O)cc(-c2ccncc2)n(-c2ccc(Cl)cc2)c1=O | -5 | 14* | 0 | 2
CC(NC(=O)c1cccnc1)C(c1cccs1)N1CCOCC1 (stereo unspecified) | -6 | 0 | 0 | 1
Cc1cccn2c(=O)c3cc(C(=O)NCc4ccco4)c(=N)n(CCc4ccccc4)c3nc12 | 6 | 5 | 18* | -1
CC(=O)Nc1ccc(S(=O)(=O)N2CCN(c3cc4c(cc3[N+](=O)[O-])n(C)c(=O)n4C)CC2)cc1 | 28 | -5 | 0 | -1
COc1ccc2c(c1)[C@H]1[C@H](CO2)[C@H](c2ccccc2)[C@]2(C)C(=O)Nc3cc(Cl)ccc3C(=O)N12 | 89* | . | . | -9
Cc1ccc(CN2C(=O)c3ccccc3C2c2nnnn2-c2ccc3c(c2)OCCO3)cc1 (stereo unspecified) | 7 | 3 | 0 | .
N#Cc1c(C(F)(F)F)cc(-c2ccc(Cl)cc2)[nH]c1=O | -2 | -2 | 21* | 0
CCCCN(CC)CCNC(=O)c1cc2cc3ccc(Cl)cc3nc2o1 | -2 | 3 | 4 | 1
O=C(CSc1nc2ccc(F)cc2c(=O)n1-c1ccccc1)Nc1ccc2c(c1)CCC2 | 39 | -1 | 1 | -1
Nc1nc(COc2ccccc2)cs1 | -13 | 7.9* | -1 | 1
O=S(=O)(c1ccc(OCC(O)CNC23CC4CC(CC(C4)C2)C3)c(Cl)c1)N1CCOCC1 (stereo unspecified) | 4 | 7.8* | -1 | -2
N#CC(c1ccccc1O)N1N=C(c2ccccc2)CC1c1ccccc1 (stereo unspecified) | 33 | -1 | 0 | 8.2*
CC(=O)Nc1ccc(Oc2nc(-c3ccccn3)nc3ccccc23)cc1 | -8 | 7.9* | 0 | 3
COc1ccc(CCn2c(-c3ccc(C(C)(C)C)cc3)n[nH]c2=S)cc1OC | 6 | 7.9* | 0 | 1
O=C(O)CCc1c(C(=O)O)[nH]c2ccccc12 | -4 | 0 | 0 | -1
O=C(CSc1nc2ccccc2c(=O)n1-c1ccccc1F)Nc1ccc2c(c1)CCC2 | 26 | -1 | -1 | -2
CC(C)CC(COCc1ccc([N+](=O)[O-])cc1)N1CCN(C(=O)c2ccc(C(F)(F)F)cc2)CCC1=O (stereo unspecified) | 57* | 0 | 0 | -1
N#C/C(=C\c1ccccc1)C(=O)Nc1ccccn1 | -3 | 1 | 2 | 1
Cc1ccc(-c2nnc(SCC(=O)Nc3ccc4c(c3)oc3ccccc34)n2C)c(Cl)c1 | 21 | 2 | 0 | 1
OC(c1ccccc1)c1ncc(-c2ccccc2Cl)[nH]1 (stereo unspecified) | -8 | 7.9* | 0 | 3
O=C(Cn1cnc2cc([N+](=O)[O-])ccc2c1=O)Nc1cccc(S(=O)(=O)N2CCCCC2)c1 | 20 | -2 | -1 | -3
COc1cc(/C=C/[N+](=O)[O-])ccc1OC(=O)/C=C/c1ccc(F)cc1 | 6 | -2 | 0 | 8.7*
